High-throughput results as filed in PubChem BioAssay.
A selection: hits, their analogues and other compounds. The true share with any hit is near 4.1%.
Jurkat NFkB inh: inhibitors of the PMA/ionomycin-induced NF-kB reporter in Jurkat cells | PMA/ionomycin-induced NF-kB luciferase reporter, luminescence | inhibition, % at 4 µM | hit rate 0.53% among 330,000; in the data active = inhibition above about 50%
KLF5 inhibitor: kruppel-like factor 5 inhibition. inhibition, % at 5 µM. DLD-1 KLF5 promoter-luciferase reporter, luminescence. hit rate 0.23% among 290,000. AID 1700;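 active = inhibition above a per-plate limit of that plate's mean compound inhibition plus 3 SD, cut at about 60% in these data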;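 also: higher means less KLF5 promoter-driven luciferase light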
697 NFkB inh: lowers PMA/ionomycin-induced NF-kB signal in 697 B cells | 697 B-cell NF-kB luciferase reporter, 16 h | inhibition, % at 4 µM | hit rate 0.33% among 330,000 | AID 435022; in the data active = inhibition above about 35%
Gli-Sufu antag: Gli-Sufu pathway antagonism. Sufu-KO-LIGHT fibroblasts, Gli luciferase reporter luminescence. inhibition, % at 5 µM. hit rate 0.74% among 340,000. AID 588413;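 active = inhibition above about 55%, limit read from the data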
Mdm2-MdmX inh: human Mdm2/MdmX binding inhibition; O15151+Q00987; SaOS-2 split-luciferase Mdm2/MdmX complementation, luminescence; inhibition, % at 8 µM; hit rate 3% among 330,000; AID 485346;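 active = inhibition of at least 50% at 8 µM in the primary screen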
Target sequence (O15151 whole entry, looked up): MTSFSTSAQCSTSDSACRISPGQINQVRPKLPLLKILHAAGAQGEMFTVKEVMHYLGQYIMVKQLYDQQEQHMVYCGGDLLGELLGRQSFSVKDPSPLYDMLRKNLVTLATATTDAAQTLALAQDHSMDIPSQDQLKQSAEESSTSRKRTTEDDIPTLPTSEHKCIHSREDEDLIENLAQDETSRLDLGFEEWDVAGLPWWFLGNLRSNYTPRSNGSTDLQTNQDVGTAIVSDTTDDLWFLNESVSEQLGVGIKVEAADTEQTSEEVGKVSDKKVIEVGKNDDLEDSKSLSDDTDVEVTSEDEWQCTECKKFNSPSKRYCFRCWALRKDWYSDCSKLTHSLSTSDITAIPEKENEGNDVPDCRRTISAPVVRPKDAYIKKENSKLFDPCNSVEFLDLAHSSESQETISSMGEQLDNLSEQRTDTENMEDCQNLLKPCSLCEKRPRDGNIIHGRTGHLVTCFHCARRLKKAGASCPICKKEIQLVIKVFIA
Target sequence (Q00987 whole entry, looked up): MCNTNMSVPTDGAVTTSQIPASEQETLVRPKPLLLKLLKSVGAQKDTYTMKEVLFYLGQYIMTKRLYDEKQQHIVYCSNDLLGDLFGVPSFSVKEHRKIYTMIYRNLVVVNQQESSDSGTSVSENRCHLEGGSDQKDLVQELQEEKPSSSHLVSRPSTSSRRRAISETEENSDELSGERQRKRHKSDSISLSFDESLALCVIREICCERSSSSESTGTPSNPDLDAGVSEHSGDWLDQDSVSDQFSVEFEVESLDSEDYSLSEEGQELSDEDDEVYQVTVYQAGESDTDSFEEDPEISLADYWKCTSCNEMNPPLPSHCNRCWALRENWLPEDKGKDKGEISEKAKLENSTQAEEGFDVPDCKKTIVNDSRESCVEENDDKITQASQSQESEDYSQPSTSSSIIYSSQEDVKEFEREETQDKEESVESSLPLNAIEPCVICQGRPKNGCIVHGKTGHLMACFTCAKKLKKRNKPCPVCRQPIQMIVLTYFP
aSyn UTR inh: 5' untranslated region of α-synuclein, MLPCN primary screen; alpha-synuclein 5'UTR reporter, inhibitor activity; inhibition, % (tested at 7.5 µM); AID 1813; hit rate 0.82% among 300,000; in the data active = inhibition above about 60%;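 also: H4 neuroglioblastoma cells stably carrying SNCA 5'UTR luciferase fusion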
Gli-Sufu confirm: Gli-SUFU antagonism confirmation, single concentration | shares compounds with Gli-Sufu antag | Sufu-KO-LIGHT cells, Gli luciferase reporter, luminescence | inhibition, % at 5 µM | hit rate 40% among 2,500;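 active = mean inhibition at 5 µM reaching about 45%, limit read from the data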
SufuKO cytotox: cytotoxicity counter-screen for Gli-SUFU antagonists; shares compounds with Gli-Sufu antag; Sufu-KO-LIGHT cells cytotoxicity, ATP luminescence; cytotoxicity, % at 5 µM; hit rate 32% among 2,500; AID 651994;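 active = mean cytotoxicity at 5 µM above about 25%, limit read from the data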;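 also: cells exposed to compound overnight for roughly 16 to 18 hours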
Wnt3a counter: Wnt3a reporter inhibition counter-screen | AID 651995 | shares compounds with Gli-Sufu antag | Wnt-LIGHT cells, Wnt3a-driven luciferase reporter, luminescence | inhibition, % at 6.25 µM | hit rate 20% among 2,500;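 active = mean inhibition above about 25%, limit read from the data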
Large screens that a line does not name were inactive (follow-up assays come after a bar, where shown).

CCOC(=O)C1=C(C(F)(F)F)Nc2ncnn2C1c1ccc(OC)c(OC)c1OC (centres undefined)	none
CCN1CCN(CC(=O)c2c(C)n(C)c3ccc(OC)cc23)CC1	Gli-Sufu antag 62 (no result: aSyn UTR inh) | Gli-Sufu confirm inactive | SufuKO cytotox inactive | Wnt3a counter inactive
Cc1ccc(N2CC(NC(=O)C3CC3)CC2=O)cc1 (centres undefined)	none (no result: KLF5 inhibitor)
C[C@@H]1COC(=O)[C@@H](NC(=O)OCC2c3ccccc3-c3ccccc32)C/C=C\C[C@@H](CC(=O)N(CCO)Cc2ccccc2)C(=O)N1	Gli-Sufu antag 75 (no result: KLF5 inhibitor, aSyn UTR inh) | Gli-Sufu confirm 70 | SufuKO cytotox inactive | Wnt3a counter inactive
CC(C)(C)OC(=O)NCCCC[C@H](NC(=O)c1nc[nH]c1C(=O)NCc1ccccc1)C(=O)OC(C)(C)C	none
CC(Sc1nnc2ccccn12)C(=O)Nc1ncc(Cl)cc1Cl (centres undefined)	none
C[N+]1(CC(=O)OC2CCCCCCCCCCC2)CCCC1	Gli-Sufu antag 64.6 | Gli-Sufu confirm 55.9 | SufuKO cytotox 29.4 | Wnt3a counter inactive
CCOc1ccc2nc(NC(=O)CSc3nnnn3C3CCCCC3)sc2c1	Gli-Sufu antag 70.8 | Gli-Sufu confirm inactive | SufuKO cytotox inactive | Wnt3a counter inactive
O=C(Nc1cccc(Cl)c1)c1ccc(F)c(S(=O)(=O)NCc2ccc3c(c2)OCO3)c1	Gli-Sufu antag 88.7 | Gli-Sufu confirm inactive | SufuKO cytotox inactive | Wnt3a counter inactive
Cc1nn(CCCC(=O)Nc2cc(Oc3ccc(F)cc3)cc([N+](=O)[O-])c2)c(C)c1[N+](=O)[O-]	none
CC(C)NC(=O)C1CCN(C(=O)c2cc3sccc3n2Cc2ccc(F)cc2)CC1	Gli-Sufu antag 60.5 | Gli-Sufu confirm inactive | SufuKO cytotox inactive | Wnt3a counter inactive
COc1ccc(C(=O)Nc2ccccc2N2CCN(C(=O)C(C)C)CC2)cc1Cl	none
Cc1nc(SCc2nc3ccc(C(=O)c4ccccc4)cc3[nH]2)c2oc3ccccc3c2n1	none (no result: KLF5 inhibitor, aSyn UTR inh)
CCOc1ccc(CCNC(=O)COC(=O)c2nc(Cl)ccc2Cl)cc1OCC	none (no result: KLF5 inhibitor)
O=C(Nc1cccs1)Nc1c(F)c(F)c(F)c(F)c1F	Gli-Sufu antag 67.1 | Gli-Sufu confirm 71.8 | SufuKO cytotox 27.4 | Wnt3a counter 38.6
Cc1nn(C)cc1CN1CCCC(C(=O)c2ccc(-c3ccccc3)cc2)C1 (centres undefined)	none | Gli-Sufu confirm inactive | SufuKO cytotox inactive | Wnt3a counter inactive
N#CCc1ccc(OC(=O)c2ccncc2)cc1	none (no result: KLF5 inhibitor)
CC(C)(C)C(=O)Nc1cc(S(=O)(=O)N2CCCCC2)ccc1N1CCCCC1	none | Gli-Sufu confirm inactive | SufuKO cytotox inactive | Wnt3a counter inactive
COc1ccc(-c2cc(C(=O)N3CCCCCC3)c3ccccc3n2)cc1	none (no result: KLF5 inhibitor, aSyn UTR inh) | Gli-Sufu confirm inactive | SufuKO cytotox inactive | Wnt3a counter inactive
CC(C)CC(=O)N1CCN(c2ccc(NC(=O)c3ccco3)cc2)CC1	none
Fc1ccc(CNc2ncccn2)cc1	none
Cc1cc(C)nc(NC(=O)c2c(-c3c(Cl)cccc3Cl)noc2C)n1	none
COc1ccc2c(c1OC)C(=O)OC2C1c2c(cc3c(c2OC)OCO3)CCN1C (centres undefined)	none | Gli-Sufu confirm inactive | SufuKO cytotox inactive | Wnt3a counter inactive
COc1ccc(CNc2ncnc3sccc23)cc1	Gli-Sufu antag 61 | Gli-Sufu confirm 48 | SufuKO cytotox 37 | Wnt3a counter inactive
C/C(=N/NC(=O)c1nnn(-c2nonc2N)c1-c1ccccc1)c1ccc2c(c1)OCO2	none | Gli-Sufu confirm inactive | SufuKO cytotox inactive | Wnt3a counter inactive
Cc1cccc(OCC(=O)Nc2cccc(-c3nnc(-c4ccccc4)o3)c2)c1C	none
COc1ccc(C(=O)Nc2ccc(NC(=O)C3CC3)nc2)cc1	none
NC(N)=NC(N)=Nc1ccc(SC(F)(F)F)cc1	Gli-Sufu antag 67.0 | Gli-Sufu confirm 71.9 | SufuKO cytotox 27.9 | Wnt3a counter 94.4
COCCNCC(=O)Nc1ccc(C)c(S(=O)(=O)N2CCCCC2)c1	none
Cc1nnsc1C(=O)NC1CCCc2c1cnn2-c1ccccc1F (centres undefined)	none | Gli-Sufu confirm 45.2 | SufuKO cytotox inactive | Wnt3a counter 29.4
CCN(CC)C(=O)c1ccc(S(=O)(=O)N2CCC(c3nc4ccccc4s3)CC2)cc1	Gli-Sufu antag 59 | Gli-Sufu confirm inactive | SufuKO cytotox inactive | Wnt3a counter inactive
COc1ccc(C2(c3ccc(OC(C)=O)cc3OC(C)=O)CC(c3ccccc3)NC(=S)N2)cc1 (centres undefined)	Gli-Sufu antag 62 | Gli-Sufu confirm inactive | SufuKO cytotox inactive | Wnt3a counter inactive
Cc1ccc(OCC(=O)N(C)CC(=O)Nc2cccc(F)c2)cc1	none
COc1ccc(NC(=O)CC2C(=O)N(Cc3ccccc3)C(=S)N2CCN2CCOCC2)cc1 (centres undefined)	none
CCN(C(=O)COC(=O)c1ccc(N2C(=O)c3ccccc3C2=O)cc1)C1CCS(=O)(=O)C1 (centres undefined)	none
O=C(NCc1ccccc1)C1CC2CCCC(C1)C2=O (centres undefined)	Gli-Sufu antag 94.4 | Gli-Sufu confirm inactive | SufuKO cytotox inactive | Wnt3a counter inactive
CCOC(=O)N1CCN(c2cc(=O)n(-c3ccccc3Cl)c(=O)[nH]2)CC1	none | Gli-Sufu confirm inactive | SufuKO cytotox inactive | Wnt3a counter inactive
Cc1cc(C(=O)COc2ccc(F)cc2Br)c(C)n1C1CC1	none (no result: KLF5 inhibitor, aSyn UTR inh)
COc1ccccc1OCC(=O)NNc1c2ccccc2nc2ccccc12	none
O=C(c1ccccc1)N1CCN(c2ncnc3c2cnn3-c2ccccc2)CC1	none
CN1CCC(=C2c3ccccc3Sc3ccccc32)CC1	Gli-Sufu antag 56 (no result: Jurkat NFkB inh, KLF5 inhibitor, 697 NFkB inh, Mdm2-MdmX inh, aSyn UTR inh) | Gli-Sufu confirm inactive | SufuKO cytotox 37 | Wnt3a counter inactive
Cc1ccc(CN2CCC(CNS(=O)(=O)c3ccc(-c4ccc(=O)[nH]n4)s3)CC2)cc1	Gli-Sufu antag 60 | Gli-Sufu confirm inactive | SufuKO cytotox inactive | Wnt3a counter inactive
Cc1ccc2c3c(cccc13)-c1ccccc1C2=O	none (no result: Gli-Sufu antag)
CC(C)(C)c1ccccc1NC(=O)NC1CCN(Cc2c(F)cccc2Cl)CC1	none
